High-throughput results: PubChem BioAssay, several laboratories
In the library only some 2.2% were active in any assay of this set; here they are far more common.
GalR3_antagonist – GalR3 antagonists in HEK293 cells, primary screen, cell-based, fluorescence readout; inhibition, % at 3 µM; HEK293 GalR3-CNG cAMP membrane potential fluorescence; galR3 body fused to GalR1 C-terminus; Galanin receptor type 3 (Homo sapiens), O60755; actives 0.44% (n = 360,000);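 active = inhibition above the screen-wide average plus 3 SD, cut at about 13% in these data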;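 also: forskolin and galanin both at EC90 stimulate the cells; cAMP rise reported by CNG channel membrane potential dye signal; 0% = forskolin plus galanin with DMSO and 100% = forskolin alone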
Target sequence (O60755 1-299 limits assumed): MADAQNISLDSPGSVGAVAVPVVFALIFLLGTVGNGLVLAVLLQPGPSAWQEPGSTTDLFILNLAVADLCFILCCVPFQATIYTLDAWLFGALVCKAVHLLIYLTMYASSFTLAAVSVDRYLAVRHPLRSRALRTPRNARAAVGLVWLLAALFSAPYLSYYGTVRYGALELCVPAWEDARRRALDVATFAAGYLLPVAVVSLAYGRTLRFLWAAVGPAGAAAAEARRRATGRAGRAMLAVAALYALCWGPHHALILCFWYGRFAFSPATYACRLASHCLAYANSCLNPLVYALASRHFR
SMARCA2_activ – SMARCA2 (BRM) function activators, primary screen, cell-based, luminescence, high throughput; MG213 cells, MMTV-luciferase reporter, dexamethasone, overnight; activation, % at 9.1 µM; actives 1% (n = 370,000); in the data active = activation above about 7.8%;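 also: 0% = vehicle wells and 100% = reference activator wells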
HIF_act – HIF pathway transcriptional activators, primary screen, cell-based, U2OS HRE-luciferase, luminescence. U2OS HRE-luciferase reporter; normalized: DMSO 0%, desferrioxamine 100%. activation, % at 7.5 µM (by protocol). actives 0.32% (n = 300,000). AID 1910, 2009;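 active = mean activation of at least 10% of the iron chelator positive control signal, with at least half of replicates also reaching 10%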
GAA850_FXN_act – FXN promoter activators, primary screen, cell-based, luciferase luminescence, HEK293 lucGAA850 | HEK293 lucGAA850 FXN promoter luciferase reporter, 24 h; percent of 10 µM SAHA response | activation, % at 6 µM | actives 0.56% (n = 360,000);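 active = activation above the average of all compounds screened plus 3 SD, cutoff fixed separately per campaign, cut at about 7.5% in these data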;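 also: 0% = DMSO wells and 100% = 10 µM SAHA wells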
Hsp70_act – Hsp70 transcriptional activators, primary screen, cell-based, HeLa, Hsp70 promoter luciferase, luminescence, 10 µM. HeLa Hsp70 promoter luciferase reporter; scaled: vehicle 0, proteasome-inhibitor control 100%. activation, % at 10 µM. actives 0.04% (n = 200,000);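 active = activation above the mean across all tested compounds plus 3 SD, cutoff set per campaign, cut at about 5.5% in these data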;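 also: 100% = MG132 at 30 µM as the positive control and 0% = DMSO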
SMARCA2_act_conf – SMARCA2 (BRM) function activators, confirmation, cell-based, luminescence, triplicate; shares compounds with SMARCA2_activ; MG213 cells, MMTV-luciferase with dexamethasone, overnight; MG213 cells expressing E1A, Rb sequestered; DMSO wells 0%, reference activator 100%; activation, % at 9.1 µM; actives 30% (n = 3,500); AID 652260, 2013;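 active = activation above its plate's cutoff, the mean activation of tested wells plus 3 SD, cut at about 7.9% in these data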
VP16_Luc_act – GAL4-VP16 luciferase reporter activation, counter-screen for SMARCA2 (BRM) activator project, cell-based, pG5luc, luminescence, high throughput; AID 686939, 2013; actives 41% (n = 3,500); shares compounds with SMARCA2_activ; HEK293 GAL4-VP16 pG5luc reporter; scaled: DMSO wells 0%, SAHA wells 100%; activation, % at 9.1 µM;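 active = activation above the solvent-only control well mean plus 3 SD, averaged across control plates, cut at about 5.2% in these data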
Active calls of the source: *; nt = no result given.

SMILES GalR3_antagonist SMARCA2_activ HIF_act GAA850_FXN_act Hsp70_act SMARCA2_act_conf VP16_Luc_act
CN(C)C(=O)Oc1ccc(Cl)c2ccccc12 -3.4 -3.8 -0.5 -1.0 -0.3 nt nt
CC(=O)C1=C(C)OC2=C(C(=O)CCC2)[C@@]12C(=O)N(C)c1ccccc12 -4.6 -2.3 nt nt nt nt nt
COC(=O)C1=C(C(=O)OC)SC2(S1)C(C(=O)OC)=C(C(=O)OC)Sc1c2ssc1=O 6.6 61.9* nt -11.3 nt -9.5 8.4*
S=P1(Oc2ccccc2)Nc2ccccc2N1 -6.1 12.1* nt 1.0 nt 5.3 3.1
Cc1cc(NC(=O)CCl)no1 0.5 8.9* -2.0 0.6 0.2 1.2 0.4
CS(=O)(=O)c1ccc(C2=C(CNC(=O)c3cccnc3)[C@H]3CC[C@@H](C2)N3Cc2ccccc2)cc1 -5.6 12.7* nt -0.1 nt -2.6 0.4
Cc1c(OC(=O)N(C)C)ccc2c1O/C(=C\c1ccco1)C2=O -8.1 8.2* -51.4 0.5 nt 3.6 5.9*
O=C(NCCN1CCC2(CC1)C(=O)NCN2c1ccccc1)c1ccc2ccccc2c1 -5.5 4.0 nt nt nt nt nt
CCCCN1CCN(C(=O)COc2cc(=O)n(C)c3ccccc23)CC1 nt -4.8 nt nt nt nt nt
